Our source for the CPE inhibition values is PubChem BioAssay AID540333 (Southern Research Specialized Biocontainment Screening …, 2011).

Screen size: about 10,000 compounds; about 320 (3.2%) were called active. The sample as a whole holds a higher share of actives than the screen did. A number with no mark means an inactive call. Cut-off read from the data, not from the text of the source: active = CPE inhibition mostly above about 9.1% (no sharp cut-off); inactive = mostly below about 7.2%.

The nature of the assay: antivirals protecting cells from dengue CPE – CPE readout, HTS (AID 540333). The following applies: Dengue virus CPE inhibition in host cells, at 20 µM; active compounds read high.
`CCOC(=O)C(C)(C)N(Cc1cccc(C)c1)S(=O)(=O)c1ccc(Cl)c([N+](=O)[O-])c1`: the CPE inhibition was 7.24%.

As to `CC(C)Cc1nc(Nc2ccc(S(=O)(=O)N3CCCC3)cc2)c2nnn(Cc3ccccc3)c2n1`, the CPE inhibition was 19.9% (active).

Regarding `Cc1ccsc1-c1n[nH]c(=S)n1CC(C)C`, the CPE inhibition entry was “inactive”.

For `COC(=O)C1(CC2CC(c3ccncc3)=NO2)CCN(C(=O)OC(C)(C)C)CC1` (centres undefined), the CPE inhibition entry was “inactive”.

Consider `COCCCNCCCCOc1ccc(Br)cc1C`, for which the CPE inhibition result is “inactive”.

With `O=C(COC(=O)c1ccccc1C(=O)c1ccc(Cl)cc1)NCCc1ccccc1`, the CPE inhibition is 5.59%.

In the case of `O=C(COC(=O)c1cccc(NS(=O)(=O)c2ccc(F)c(F)c2)c1)NC(=O)NC1CCCCC1`, the CPE inhibition was 3.8%.

In the case of `Cc1cccc(-c2nc(Nc3ccc(N4CCOCC4)cc3)c3ccccc3n2)c1`, the CPE inhibition entry was “inactive”.

On to `Cc1ccc(Cn2c(SCC(=O)N3CC(=O)Nc4ccccc43)nc3ccccc3c2=O)cc1`, for which the CPE inhibition was 22.3% (active).

Consider `COC(=O)c1c(NC(=O)C2C3C=CC(CC3)C2C(=O)O)sc(C)c1C` (centres undefined), for which the CPE inhibition entry was “inactive”.

For the compound `Cc1cc(C)c2c(c1)cc(C)c1nnc(SCC(=O)Nc3ccccc3N3CCOCC3)n12`, the CPE inhibition result was “inactive”.

In the case of `O=C(Nc1cccc(C(F)(F)F)c1)C(Sc1ncnc2ccccc12)c1ccccc1` (centres undefined), the CPE inhibition is 2.71%.

As for `COc1cc(/C=C2/C(=O)NN(c3ccc(Cl)cc3)C2=O)ccc1OC(=O)c1ccco1`, the CPE inhibition was 8.14% (active).

`Cc1cc(C(=O)N2CCN(c3ccc([N+](=O)[O-])cc3)CC2)no1`: the CPE inhibition entry is “inactive”.

Regarding `COc1ccc(Cc2nnc(NC(=O)CSc3ccc(C)cc3)s2)cc1`, the CPE inhibition was 0.25%.

Consider `O=C(/C=C/c1ccc(Br)cc1)NC(=S)Nc1ccc(S(=O)(=O)Nc2nccs2)cc1`, for which the CPE inhibition result was “inactive”.

In the case of `COC(=O)Cc1ccc(NC(=S)NCc2ccc(Cl)cc2)cc1`, the CPE inhibition result was “inactive”.

On to `Fc1ccccc1NC(=S)NCc1ccc2c(c1)OCO2`, for which the CPE inhibition is 0.705%.

`CC(OC(=O)/C=C/c1ccco1)C(=O)Nc1cccc([N+](=O)[O-])c1` (centres undefined): the CPE inhibition was 0.7%.

As to `CCOc1ccc(/C(O)=C2/C(=O)C(=O)N(CC3CCCO3)C2c2cccs2)cc1` (centres undefined), the CPE inhibition was 0.87%.

As to `Cc1nn(Cc2ccc(C(=O)N3N=C(C(F)F)CC3(O)C(F)F)o2)c(C)c1[N+](=O)[O-]` (centres undefined), the CPE inhibition is 0.095%.

As for `CCCn1c(SC(C(=O)Nc2cccc(OC)c2)c2ccccc2)nc2ccccc2c1=O` (centres undefined), the CPE inhibition was 0.175%.

Consider `COc1ccc(C(=O)NCc2nnc(SCC(=O)N3CCc4ccccc43)n2Cc2ccccc2)cc1`, for which the CPE inhibition result was “inactive”.

As to `CCCOC(=O)c1ccc(NC(=O)c2cc(Cl)ccc2OC)cc1`, the CPE inhibition was 0.345%.

Regarding `CC1(C)C=C(c2ccc(C=O)s2)CC(C)(C)N1C=O`, the CPE inhibition is 0.13%.

`CCCCNC(=O)c1cccc2c(=O)c(C)c(-c3ccccc3)oc12`: the CPE inhibition entry was “inactive”.

For the compound `Cc1ccc(NC(=O)CSc2nc(N)c3c4c(sc3n2)CSC(C)(C)C4)cc1`, the CPE inhibition was 16.2% (active).

On to `CC(NC(=S)N1CCOCC1)c1ccccc1` (centres undefined), for which the CPE inhibition result is “inactive”.

On to `CC(C)C[C@@]12C(=O)N(c3cccc(F)c3)C(=O)N1[C@H](c1ccc(Br)cc1)[C@@H]1C(=O)N(C(C)(C)C)C(=O)[C@@H]12`, for which the CPE inhibition is 52.3% (active).
